Potency and activity change, negative = inhibition data for 32 compounds are collected here from PubChem BioAssay (NCATS).

Molecules are shown by their SMILES. Inconclusive results are not listed. A number with no mark means an inactive call. The source made the active and inactive calls. The call rests on the fitted dose curve; in most records, active means well fitted inhibition curve with a large enough effect; inconclusive means small, poorly fitted or top-dose-only effect; inactive means no such curve, though single readings can be large or run the other way. Where a SMILES comes first, the peptide text is derived from it. The star is where a group is joined. Cbz = O=C(OCc1ccccc1)*; CH2Cl = ClC*

Assay [1] has as its system Zika virus NS2B-NS3 protease (unlinked complex). Kind of assay: Primary screen GU Rhodamine qHTS for Zika virus inhibitors: Unlinked NS2B-NS3 protease assay (AID 1347159). Further: nearly all actives have a fitted effect of over 60% in size. In outline:
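A qHTS format was used, with compound concentrations ranging up to 114 microM. Each compound was preincubated with 25 nM NS2B-NS3 protease, and the substrate was then added at 1.5 microM. Curves were fitted with a 4-parameter Hill model.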
For orientation: qHTS replaces the single test concentration by a dilution series.

The subject of assay [2] is Zika virus NS2B-NS3 protease (linked construct). Kind of assay: Primary screen NINDS Rhodamine qHTS for Zika virus inhibitors (AID 1347160). Further: nearly all actives have a fitted effect of over 55% in size. The method, boiled down: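 Kinetic fluorescence (Ex 480 nm, Em 540 nm) over 15 min with 1.5 microM Rhodamine110 peptide and 25 nM linked protease.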
On the % scale 0 is the no-effect control and ±100 the full control effect; potency means the concentration at half of the fitted maximal effect.

Turning to `O=C(NCCN1CCC(n2c(=O)[nH]c3ccccc32)CC1)c1cc2cc(F)ccc2[nH]1`, the Potency result in assay [1] and in assay [2] was “inactive” each time.

For `COc1ccc(CCN(C)CCCOc2nsc(-c3ccccc3)n2)cc1OC`, the Potency entry in assay [1] and in assay [2] was “inactive” throughout.

Turning to `CC(O)(C(=O)C1CC1(CO)COC1OC(CO)C(O)C(O)C1O)C1C(O)CC2C3CC=C4CC(O)CC(O)C4(C)C3C(O)CC21C` (centres undefined), the Potency result in assay [1] and in assay [2] was “inactive” throughout.

`CCCC(Nc1nc(-c2ccc(NC(=O)NCC)c(OC)c2)ncc1C)c1cccnc1` (centres undefined): the Potency result in assay [1] and in assay [2] was “inactive” throughout.

As for `C=C1C(=O)O[C@@H]2[C@H]1CC[C@H](C)C(CCC(=O)O)C2(C)O` (some centres undefined), the Potency result in assay [1] and in assay [2] was “inactive” throughout.

For `C#CC(=O)N(c1ccc(OC)cc1OC)C(C(=O)NCC(=O)OCC)c1cccs1` (centres undefined), the Potency entry in assay [1] and in assay [2] was “inactive” each time.

With `CC(=O)c1ccc2c(c1)[C@H](NC(=O)c1ccc(F)c(Cl)c1)[C@H](O)C(C)(C)O2`, the Potency entry in assay [1] and in assay [2] was “inactive” throughout.

Consider `COCCCNC(=O)c1ccc(Cn2c(=O)c3ccccc3n(Cc3ccc(C(C)C)cc3)c2=O)cc1`, for which the Potency result in assay [1] and in assay [2] was “inactive” each time.

In the case of `COc1ccc(S(=O)(=O)n2cnc3cc(C)c(C)cc32)cc1`, the Potency result in assay [1] and in assay [2] was “inactive” each time.

Consider `Cc1cc2sc(NC(=O)Cc3ccccc3)nc2cc1Cl`, for which the Potency result in assay [1] and in assay [2] was “inactive” in each case.

In the case of `CCCCNc1ncc(-c2ccc(CN3CCOCC3)cn2)c(NC2CCC(O)CC2)n1` (centres undefined), the Potency result in assay [1] and in assay [2] was “inactive” each time.

For `Cc1[nH]c2ccccc2c1CCNC(=O)c1cccs1`, the Potency entry in assay [1] and in assay [2] was “inactive” throughout.

As for `C=CCC1=C[C@]2(OC)[C@H](C)[C@@H](c3ccc4c(c3)OCO4)O[C@]2(OC)CC1=O`, the Potency result in assay [1] and in assay [2] was “inactive” in each case.

Regarding `C/C1=C\CCC2=CC(OC2=O)C(C)(C)/C=C/C1=O` (centres undefined), the Potency result in assay [1] and in assay [2] was “inactive” each time.

In the case of `CC1(C)CC[C@]2(C(=O)O)[C@H](O)C[C@]3(C)C(=CCC4[C@@]5(C)CC[C@H](O[C@@H]6O[C@H](CO[C@@H]7OC[C@H](O)[C@H](O)[C@H]7O[C@@H]7OC[C@H](O)[C@H](O)[C@H]7O)[C@@H](O)[C@H](O)[C@H]6O)C(C)(C)C5CC[C@]43C)[C@@H]2C1` (some centres undefined), the Potency result in assay [1] and in assay [2] was “inactive” in each case.

As to `CN(C)C(=O)NC1(c2ccccc2)CCN(CCC[C@]2(c3ccc(Cl)c(Cl)c3)CCCN(C(=O)c3ccccc3)C2)CC1`, the Potency entry in assay [1] and in assay [2] was “inactive” throughout.

Take `C=CC(C)(O)CC/C=C(\C)C(=O)OC1C(O)C(CO)OC(OC(=O)C23CCC(C)(C)CC2C2=CCC4C5(C)CCC(OC6OC(COC7OCC(OC(C)=O)C(O)C7OC7OC(COC(C)=O)C(O)C(O)C7OC(C)=O)C(O)C(O)C6OC6OCC(O)C(O)C6O)C(C)(C)C5CCC4(C)C2(C)C(O)C3O)C1OC1OCC(OC2OCC(O)C(OC3OCC(O)C(O)C3O)C2O)C(O)C1O` (centres undefined): the activity change, negative = inhibition in assay [1] was 23.6% [at 19.1 µM]; in assay [2] it was -13.7% [at 10.7 µM].

On to `CC(=O)O[C@@H]1CC[C@@]2(C)[C@H](CC[C@@H]3[C@@H]2C[C@H](OC(C)=O)[C@]2(C)[C@@H](C(C)=O)CC[C@@H]32)C1`, for which the Potency entry in assay [1] and in assay [2] was “inactive” in each case.

Consider `CC(C)=CCCC1(C)/C=C/C(OC(=O)C=C(C)C)C(C)(O)/C=C/C(=O)/C(CO)=C\C1` (centres undefined), for which the Potency entry in assay [1] and in assay [2] was “inactive” in each case.

Take `CCC(C)(OC(C)=O)C(=O)O[C@H]1[C@H](OC(C)=O)[C@]2(CO)[C@H](O)[C@H](O)[C@]3(C)C(=CCC4[C@@]5(C)CC[C@H](O[C@@H]6O[C@H](C(=O)O)[C@@H](O)[C@H](O[C@@H]7OC[C@H](O)[C@H](O[C@@H]8OC[C@H](O)[C@H](O)[C@H]8O)[C@H]7O)[C@H]6O[C@@H]6O[C@H](CO)[C@@H](O)[C@H](O)[C@H]6O)C(C)(C)C5CC[C@]43C)[C@@H]2CC1(C)C` (some centres undefined): the activity change, negative = inhibition in assay [1] was -1.56% [at 19.1 µM]; in assay [2] it was -4.88% [at 10.7 µM].

As for `CCn1nc(C2CCN(C(=O)CCO)CC2)nc1-c1cnc(N)c(-c2nnc(C(C)(C)C)o2)n1`, the Potency result in assay [1] and in assay [2] was “inactive” each time.

Regarding `O=C(NCCCN1CCOCC1)c1cnn2c(-c3ccccc3)cc(-c3ccccc3)nc12`, the Potency result in assay [1] and in assay [2] was “inactive” throughout.

Take `CC(C)C[C@H](NC(=O)CNC(=O)OCc1ccccc1)C(=O)N[C@@H](Cc1ccccc1)C(=O)CCl` (Cbz-Gly-Leu-Phe-CH2Cl): the Potency entry in assay [1] and in assay [2] was “inactive” in each case.

Consider `CC(=O)NC(C(=O)O[C@H]1CCC(C)(C)[C@@H]2CC=C3C(=O)OCC3(O)[C@@]12C)C(C)C` (some centres undefined), for which the Potency result in assay [1] and in assay [2] was “inactive” in each case.

With `CCN(CC)CCCS(=O)(=O)N[C@H](CCc1ccccc1)c1nc(Cc2ccc(Br)cc2)no1`, the Potency result in assay [1] and in assay [2] was “inactive” each time.

Regarding `CC(C)n1cnc2c(-c3cnc(N)nc3)nc(N3CCOCC3)nc21`, the Potency entry in assay [1] and in assay [2] was “inactive” each time.

Take `COc1ccc([C@H](Cc2ccncc2)c2ccccc2)cc1OC1CCCC1`: the Potency entry in assay [1] and in assay [2] was “inactive” each time.

Regarding `Cc1cc(NC(=O)c2cccc(NC(=O)/C=C/CN(C)C)c2)ccc1Nc1nccc(-c2cccnc2)n1`, the Potency result in assay [1] and in assay [2] was “inactive” throughout.

Turning to `Cc1ccc(NC(=O)C(C)C)cc1C1CCN(Cc2ccc(Oc3ccc(F)c(F)c3)cc2)CC1`, the Potency entry in assay [1] and in assay [2] was “inactive” each time.

As for `CCNC(=O)N1CCCN(c2ccc(C(=O)NCCc3ccc(Cl)cc3Cl)cc2NC(=O)c2cccc(Cl)c2)CC1`, the Potency entry in assay [1] and in assay [2] was “inactive” throughout.

For the compound `C=C[C@H](/C=C\c1ccc(O)cc1)c1ccc(O)cc1`, the Potency result in assay [1] and in assay [2] was “inactive” throughout.

For `CC(=O)O[C@@H]1CC[C@@]2(C)C(CC[C@]3(C)C2[C@H](O)C=C2[C@H]4[C@@H](C)[C@H](C)CC[C@]4(C)CC[C@]23C)[C@@]1(C)C(=O)O` (some centres undefined), the Potency in assay [1] was 7.08 µM (active); in assay [2] it was 11.2 µM (active).
